From PubChem BioAssay AID527 (NMMLSC, 2006) come the findings set out here.

This experiment is described as follows: blockers of AIP-driven agr signalling in S. aureus – RNAIII-GFP reporter, flow cytometry, primary screen (AID 527).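 Also: 0% = AIP-stimulated control and 100% = unstimulated bacteria without AIP.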 To be noted: S. aureus RN6390 RNAIII-GFP reporter, AIP-induced, flow cytometry 3 h, at 2 µM, stronger effect = higher value. On the technique in general: Flow cytometry measures light scatter and fluorescence of single cells or particles in a stream.
Setting [1] is: measured here: inhibition of GFP MFI.

About 65 (0.3%) of roughly 24,000 compounds were called active.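 The calls were made as follows: active = share of bacteria positive for the green fluorescent reporter and its mean brightness both inhibited by 50% or more; inactive = the rest, inconclusive results apart.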 The list comes from a sample in which actives are over-represented; it also holds similar structures and randomly drawn compounds.

Consider `CCCS(=O)(=O)N1CCCC(C(=O)N2CCN(c3ccccc3)CC2)C1` (configuration not stated), for which the inhibition (commonly the relative decrease from the control value, in per cent) is -1% (inactive). Also, under setting [1], the inhibition is -6.2%.

Consider `CC1CCN(c2oc(-c3ccccc3F)nc2C#N)CC1`, for which the inhibition was 0.5% (inactive). The inhibition under setting [1] is 3.2%.

On to `COc1ccc(N2C(=O)c3cccc4cccc(c34)C2=O)nn1`, for which the inhibition was -1.1% (inactive). For the same compound, under setting [1], the inhibition came to -16.4%.

For `CCOC(=O)N1CCN(CC(=O)c2c(C)[nH]c3ccccc23)CC1`, the inhibition is -0.6% (inactive). For the same compound, the inhibition under setting [1] is 7.3%.

Turning to `CCOc1ccc(S(=O)(=O)n2ccnc2)c2ccccc12`, the inhibition was 3.6% (inactive). For the same compound, the inhibition under setting [1] was 12.2%.

As for `CC1CCCCC1NC(=O)CCS(=O)(=O)c1cccc2nonc12` (configuration not stated), the inhibition was 4% (inactive). Further, the inhibition under setting [1] turned out to be 22.1%.

For the compound `O=S1(=O)CC(NCc2ccccc2)C(Nc2ccc(Cl)cc2)C1` (configuration not stated), the inhibition is -7% (inactive). In addition, the inhibition under setting [1] turned out to be -45.9%.

In the case of `C=CCSc1nc2c(c(=O)[nH]1)C(C(C)C)C(C#N)=C(N)O2` (configuration not stated), the inhibition was 2.6% (inactive). For the same compound, the inhibition under setting [1] was 27.2%.

Regarding `COc1ccc(N2CCN(CCNC(=O)CCN3C(=O)COc4ccccc43)CC2)cc1`, the inhibition is -0.3% (inactive). Moreover, the inhibition under setting [1] was 5.4%.

For the compound `Cc1ccccc1NC(=O)Cc1nnc(SCC(=O)N2CCN(c3ccccc3)CC2)n1C`, the inhibition was -0.1% (inactive). The inhibition under setting [1] was determined as 7.2%.

Consider `Cc1nnc(SCCCn2c(N3CCCCC3)nc3c2c(=O)[nH]c(=O)n3C)s1`, for which the inhibition was 2.3% (inactive). Also, the inhibition under setting [1] was 8.9%.

In the case of `Cc1ccc(NC2=NC(c3ccccc3)n3c(nc(C)cc3=O)N2)cc1` (configuration not stated), the inhibition was -2.1% (inactive). The inhibition under setting [1] is -6.2%.

For `COc1ccccc1-c1cc(C(=O)NCCCn2ccnc2)no1`, the inhibition was 0.6% (inactive). Besides, the inhibition under setting [1] was 11.9%.

Take `CC1CCCN(C(C(=O)Nc2ccc(C(C)C)cc2)c2ccc3c(c2)OCO3)C1` (configuration not stated): the inhibition was -2.3% (inactive). Besides, the inhibition under setting [1] was 0.9%.

In the case of `COc1ccccc1N1CCN(C(=O)c2cc(-c3ccc(Cl)c(Cl)c3)on2)CC1`, the inhibition was 0.6% (inactive). Under setting [1], the inhibition was 12%.

As to `CCCCN=C(N)/C(C(=O)OCC)=C(\O)c1ccc(OC)cc1`, the inhibition is 0.5% (inactive). Further, the inhibition under setting [1] stood at 11.9%.

As to `CCS(=O)(=O)N1CCCC(C(=O)NCCCN(C)Cc2ccccc2)C1` (configuration not stated), the inhibition is -4.7% (inactive). Besides, the inhibition under setting [1] is -9.5%.

Consider `Cc1nc2ccc(S(=O)(=O)NCC(=O)NCCN3CCCCC3C)cc2s1` (configuration not stated), for which the inhibition is -2.2% (inactive). Besides, under setting [1], the inhibition was determined as -14.7%.

Regarding `CCOC(=O)N1CCN(C(=O)c2cnc3n(c2=O)CCS3)CC1`, the inhibition was -0.4% (inactive). The inhibition under setting [1] was 7.7%.

Turning to `O=C(CCn1c(=O)[nH]c2ccccc2c1=O)NCCCN1CCN(c2cccc(Cl)c2)CC1`, the inhibition is -4.8% (inactive). The inhibition under setting [1] stood at -25.8%.

In the case of `Clc1ccc(Cc2nn3c(-c4ccncc4)nnc3s2)cc1`, the inhibition was 0.3% (inactive). For the same compound, under setting [1], the inhibition was 5.4%.

Consider `CN(C)CCCn1c(N)c(C#N)c2nc(C#N)c(C#N)nc21`, for which the inhibition is -1% (inactive). In addition, the inhibition under setting [1] was 1.8%.

`C=CCn1c2ccccc2c2nnc(SC(CC)C(=O)Nc3nc(C)c(C(=O)OCC)s3)nc21` (configuration not stated): the inhibition is 28.9% (inactive). The inhibition under setting [1] was 48.3%.

Take `COc1ccccc1C(=O)n1nc(-c2ccccc2)nc1N`: the inhibition is -0.9% (inactive). In addition, the inhibition under setting [1] came to -0.5%.

On to `Cc1cc(Nc2cccc(C)c2C)n2ncnc2n1`, for which the inhibition is 0% (inactive). Also, the inhibition under setting [1] was 1.4%.

Take `COc1cccc(C(CC(=O)NCCN2CCOCC2)NS(=O)(=O)c2ccc(C)cc2)c1OC` (configuration not stated): the inhibition is -5% (inactive). The inhibition under setting [1] came out at -11.5%.

Consider `CCOC(=O)c1cn(CC(=O)Nc2ccc(C(C)C)cc2)nn1`, for which the inhibition is 2.3% (inactive). In addition, the inhibition under setting [1] was 13.3%.

Regarding `Cn1c(C(=O)NCCN2CCc3ccccc3C2)cc2c(=O)[nH]c3ccccc3c21`, the inhibition is -1.3% (inactive). Moreover, the inhibition under setting [1] was -0.4%.

Take `CCOC(=O)CSc1nnc(NC(=O)c2cccc(S(=O)(=O)N3CCCCC3)c2)s1`: the inhibition was -0.3% (inactive). Further, under setting [1], the inhibition came out at 13%.

`O=C(NCc1ccco1)C1CCCN(S(=O)(=O)c2cnc[nH]2)C1` (configuration not stated): the inhibition was 3.6% (inactive). The inhibition under setting [1] turned out to be 9.1%.

As for `O=C(CN1CCN(S(=O)(=O)c2ccc(F)cc2)CC1)Nc1ccccc1F`, the inhibition is 11.5% (inactive). The inhibition under setting [1] is 16.5%.

On to `CCOC(=O)N1CCN(C(=O)c2ccc3nc4cc(Cl)ccc4c(=O)n3c2)CC1`, for which the inhibition was 0.6% (inactive). Moreover, the inhibition under setting [1] was 4.6%.

As to `COc1ccc(N2CCN(CCNC(=O)c3nnc(Cc4c(F)cccc4Cl)o3)CC2)cc1`, the inhibition is -1.4% (inactive). Also, under setting [1], the inhibition was -14%.

For the compound `CCC(=O)N1CCN=C1SCc1ccc(F)cc1`, the inhibition is 1.7% (inactive). Besides, under setting [1], the inhibition stood at 7.4%.

Turning to `CC(C)(C)c1ccc(C(=O)NCCC(=O)NCc2ccco2)cc1`, the inhibition is -2.6% (inactive). Moreover, the inhibition under setting [1] came to 1.1%.

`CCCCC(=O)Nc1cc(C)c2c(=O)oc3ccccc3c2n1`: the inhibition was 43.3% (inactive). Further, the inhibition under setting [1] turned out to be 69.9%.

For the compound `COc1ccc(-n2ncc3c(N4CCCc5ccccc54)ncnc32)cc1`, the inhibition was -3.1% (inactive). Also, under setting [1], the inhibition amounted to -2.2%.

As to `O=C(c1ccccc1)c1ccc2nc(N3CCCCC3)c3nncn3c2c1`, the inhibition is -1.8% (inactive). Moreover, the inhibition under setting [1] amounted to -34.9%.

Consider `COc1ccc(C(=O)NCc2cn3ccccc3n2)cc1`, for which the inhibition is -9.5% (inactive). Besides, the inhibition under setting [1] was -17.4%.

Take `COC(=O)c1ccc(CN(c2ccccc2OC)S(=O)(=O)c2cccs2)o1`: the inhibition is -0.8% (inactive). Also, under setting [1], the inhibition is -15.8%.

As to `CS(=O)(=O)N(Cc1nc2sc3c(c2c(=O)[nH]1)CCCC3)C1CCCCC1`, the inhibition is 0.3% (inactive). For the same compound, the inhibition under setting [1] was -0.2%.
